Structures are written as SMILES. About 83,000 compounds went through this panel and 20% of them were active in at least one assay; those are over-represented in the sample as a whole.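 A percent growth of 40 corresponds to 60% growth inhibition; 0 means no net growth; -100 means all cells died. Active threshold: below 10.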 Values without a mark were called inactive. Activity calls are given as the source filed them.

What all share (experiment): NCI-60 one-dose screen, 48 h (100 = growth as untreated, 0 = no growth, -100 = all killed)
The subject of experiment [1] is SK-MEL-2 melanoma. The following applies: 10 µM unless noted.
Experiment [2] concerns EKVX NSCLC. The following applies: 10 µM unless noted.
The test system of experiment [3] is SN12C renal. To be noted: 10 µM unless noted.
In experiment [4] the test system is UO-31 renal. To be noted: 10 µM unless noted.
In experiment [5] the test system is TK-10 renal. To be noted: 10 µM unless noted.
The subject of experiment [6] is ACHN renal. The following applies: 10 µM unless noted.
The test system of experiment [7] is CAKI-1 renal. The following applies: 10 µM unless noted.
For experiment [8], the system named is A498 renal. The following applies: 10 µM unless noted.
In experiment [9] the test system is CCRF-CEM leukemia. The following applies: 10 µM unless noted.
The subject of experiment [10] is MOLT-4 leukemia. To be noted: 10 µM unless noted.
In experiment [11] the test system is SR leukemia. The following applies: 10 µM unless noted.
The test system of experiment [12] is RPMI-8226 leukemia. To be noted: 10 µM unless noted.
For experiment [13], the system named is OVCAR-5 ovarian. The following applies: 10 µM unless noted.
The subject of experiment [14] is OVCAR-4 ovarian. The following applies: 10 µM unless noted.
Experiment [15] has as its system SK-OV-3 ovarian. To be noted: 10 µM unless noted.
Experiment [16] has as its system IGROV1 ovarian. To be noted: 10 µM unless noted.
The subject of experiment [17] is OVCAR-3 ovarian. To be noted: 10 µM unless noted.
Experiment [18] concerns HS 578T breast. To be noted: 10 µM.
In experiment [19] the test system is NCI/ADR-RES ovarian. To be noted: 10 µM unless noted.
The test system of experiment [20] is OVCAR-8 ovarian. To be noted: 10 µM unless noted.

As for `Cc1c(-c2ccc(-c3ccccc3F)cc2)nc2ccc(F)cc2c1C(=O)O`, the growth in [1] is 101%; in [2] it was 55%; in experiment [3], 47.6%; in experiment [4] it was 35.8%; in experiment [5], 56%; in experiment [6] it was 36.5%. Besides, the growth was 25.9% in [7]; 80.9% in [8]; 27.9% in experiment [9]; 2.49% (active) in [10]; 23.4% in experiment [11]; 23.3% in experiment [12]. For the same compound, the growth in [13] was 34.8%; in experiment [14] it was 75.1%; in experiment [15] it was 65.1%; in experiment [16] it was 44.6%; in experiment [17] it was 55.9%; in experiment [18], 67%. In [19], the growth was 49.6%.
As for `O=C(NNC(=S)Nc1ccccc1)c1ccc(Nc2ncnc3c2cnn3-c2cccc(Br)c2)cc1`, the growth in experiment [1] is 105%; in experiment [2], 105%; in experiment [3], 96.1%; in experiment [4], 82.3%; in experiment [5] it was 106%; in experiment [6], 106%. Further, the growth was 93.4% in experiment [7]; 102% in [8]; 108% in experiment [9]; 104% in experiment [10]; 115% in [11]; 110% in experiment [12]. The growth in experiment [20] was 110%; in [14], 106%; in experiment [15], 101%; in experiment [16], 107%; in experiment [17], 107%; in experiment [18], 105%. Also, the growth in experiment [19] is 105%.
Regarding `CN(C)c1ccc(Nc2c3ccccc3nc3ccccc23)cc1`, the growth in experiment [1] is 40.1%; in [2] it was 19.1%; in [3], 16.4%; in experiment [4], -31% (active); in experiment [5], 34.1%; in [6] it was -18.8% (active). The growth in [7] was -13.5% (active); in experiment [8], 14.2%; in experiment [9] it was 19.9%; in [10], 6.01% (active); in [11] it was -8.36% (active); in experiment [12], 17.2%. The growth in experiment [20] is 23.5%; in experiment [14] it was 1.57% (active); in [15], 22%; in experiment [17], -11.7% (active); in experiment [18] it was 25.2%; in [19], 12.5%.
As to `COc1cc2c(cc1I)-c1c(cc(OC)c(OC)c1OC)CC[C@@H]2NC(C)=O`, the growth in experiment [1] was 18.7%; in experiment [2], 44.6%; in experiment [3] it was 26.2%; in experiment [4] it was 29.5%; in [5], 59%; in experiment [6], 33.2%. Also, the growth in experiment [7] was 8.95% (active); in experiment [8], -30.6% (active); in [9] it was 22.4%; in experiment [10], 24.3%; in experiment [12], 35.5%; in [20], 24.6%. The growth in experiment [13] is 36%; in experiment [14], 40.8%; in experiment [15] it was 10.3%; in experiment [16], 9.96% (active); in [17] it was 17.3%; in experiment [18], -21.4% (active). In [19], the growth is -19.2% (active).
On to `CC(=O)N(C)c1ccc(Nc2cc(C)[nH]c3ccc4ncnc4c23)cc1`, for which the growth was 116% in [1]; 79.4% in experiment [2]; 61.7% in [3]; 72.6% in experiment [4]; 79.3% in experiment [5]; 55.4% in experiment [6]. Besides, the growth in [7] was 80.3%; in [8], 78.5%; in experiment [9], 28.9%; in experiment [10] it was 1.82% (active); in experiment [11] it was 11.1%; in experiment [12], 56.2%. Besides, the growth in experiment [13] is 63.5%; in experiment [14], 77.9%; in experiment [15], 74.3%; in [16] it was 1.11% (active); in experiment [17], 76.3%; in [18] it was 75.1%. Also, the growth in [19] is 101%.
Turning to `CC1(C)C2CCC(O)(C(=O)O)C1C2` (stereo unspecified), the growth in [1] is 106%; in experiment [2] it was 103%; in experiment [3], 104%; in [4] it was 81.9%; in experiment [5] it was 120%; in [6], 111%. Besides, the growth in experiment [7] was 94%; in experiment [8], 109%; in experiment [9] it was 112%; in [10] it was 115%; in [12], 114%; in experiment [20], 112%. In addition, the growth was 112% in experiment [13]; 99.2% in experiment [14]; 103% in [15]; 95.8% in [16]; 118% in experiment [17]; 115% in [18]. Besides, the growth in experiment [19] is 116%.
On to `Nc1n[nH]c2ccc([C@@H]3Nc4c(F)cc5[nH]ncc5c4[C@H]4C5CCC(C5)[C@@H]34)cc12` (stereo partly specified), for which the growth in [1] is 53.7%; in [2] it was 31.7%; in experiment [3], 22.6%; in experiment [4] it was 28.2%; in experiment [5], 61%; in experiment [6], 22.7%. Moreover, the growth in experiment [7] is 17.3%; in experiment [8] it was -28.6% (active); in experiment [9], 18.1%; in experiment [10], 22.9%; in [11], 42.8%; in experiment [12], 21.3%. In addition, the growth in experiment [20] is 22%; in experiment [14] it was 29.4%; in [15] it was 39.1%; in [16] it was 20.9%; in experiment [17] it was -16.7% (active); in experiment [18], 20.9%. In addition, the growth in experiment [19] was 13.8%.
Turning to `Clc1ccc2c(c1)-c1ccccc1C1=NCCN12`, the growth in experiment [1] was -0.581% (active); in experiment [2], 51.5%; in experiment [3] it was 29.1%; in experiment [4] it was 10.8%; in [5] it was 20.1%; in experiment [6] it was 14.1%. Also, the growth is 29.4% in [7]; 10.3% in [8]; 28.4% in experiment [9]; 17.1% in experiment [10]; 8.25% (active) in experiment [11]; 33% in experiment [12]. In addition, the growth is 41.2% in experiment [13]; 44.4% in [14]; 36.9% in experiment [15]; 24.3% in experiment [16]; 41.1% in experiment [17]; 58.4% in [18]. The growth in [19] was 26.3%.

(Values after PubChem BioAssay (NCI).)
